In PubChem BioAssay AID1476 (National Center for Advancing Translational Sciences (NCATS), 2009):
Among all 200,000 compounds or so, about 4,500 (2.2%) were called active. Not shown: some 12% with an inconclusive outcome. The sample holds actives, similar compounds and a random draw of the others, so the mix is not that of the screen. Values without a mark were called inactive. The call rests on the fitted dose curve; in most records, active means well fitted inhibition curve with a large enough effect; inconclusive means small, poorly fitted or top-dose-only effect, or effect the other way; inactive means flat fitted curve, though single readings scatter.

Each compound was assayed against Cruzipain (Trypanosoma cruzi) (UniProt P25779) (assay: qHTS Assay for Promiscuous and Specific Inhibitors of Cruzain (without detergent)). Conditions: purified cruzain, Z-FR-AMC fluorescence, no detergent.
Chain of Cruzipain (Trypanosoma cruzi) (P25779 123-467 limits assumed): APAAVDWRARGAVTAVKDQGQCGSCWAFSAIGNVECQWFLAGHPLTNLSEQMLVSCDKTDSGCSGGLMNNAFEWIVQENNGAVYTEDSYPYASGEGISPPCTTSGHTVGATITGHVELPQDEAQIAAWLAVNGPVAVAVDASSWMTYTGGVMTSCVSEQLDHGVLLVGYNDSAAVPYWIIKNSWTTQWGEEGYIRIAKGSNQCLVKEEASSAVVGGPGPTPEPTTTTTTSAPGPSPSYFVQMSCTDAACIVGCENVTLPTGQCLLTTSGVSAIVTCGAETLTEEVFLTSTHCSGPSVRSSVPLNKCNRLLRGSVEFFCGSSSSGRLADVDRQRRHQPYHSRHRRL
Summary of the method: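 Purified cruzain at 1.5 nM, pre-incubated 15 min with compound at room temperature in 100 mM sodium acetate pH 5.5, 5 mM DTT, 0.00005% Triton X-100. Reaction started with 2 uM Z-FR-AMC; AMC fluorescence increase over 60 s gives rate.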
Further: nearly all actives have a fitted effect of over 40% in size.
Potency means the concentration at half of the fitted maximal effect.
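Wherever max response, negative = inhibition is given: plate controls were enzyme without inhibitor for no effect and buffer without enzyme for full effect.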

SMILES | max response, negative = inhibition [%] | Potency
Cc1ccc(Nc2c(-c3ccc(C)cc3)nc3cnccn23)cc1 | 5.6 | 
O=C(Nc1c2c(nc3ccccc13)CCCC2)c1ccccc1Br | 6.61 | 
COc1ccc(C(=O)c2c(C)oc3cc([N+](=O)[O-])c(O)c([N+](=O)[O-])c23)cc1 | -3.8 | 
CCN(c1ccccc1)S(=O)(=O)c1ccc(C(=O)Nc2nccs2)cc1 | 0.885 | 
CC(C)(C)C1CCC(=NNC(=O)c2ccc(Br)o2)CC1 (centres undefined) | 6.4 | 
COc1cc(NC(=O)Nc2ccc(C)cc2)cc([N+](=O)[O-])c1 | -24.4 | 
Cc1ccc(-c2cc(C(=O)N/N=C/C=C/c3ccco3)c3ccccc3n2)cc1C |  | 25.1 µM (active)
CCOC(=O)c1cccc(NS(=O)(=O)c2cn(C)c(C)n2)c1 | 6.22 | 
Clc1ccccc1-c1cc(NCCN2CCOCC2)ncn1 | -3.09 | 
COc1ccc(CCNC(=O)CCCn2c(=O)c3ccccc3n(Cc3ccc(C)cc3)c2=O)cc1OC | -4.62 | 
Cc1cc(N2CCN(S(=O)(=O)c3ccc(C)c(C)c3)CC2)c2ccccc2n1 | 1.17 | 
COc1ccc(S(=O)(=O)c2c(Nc3ccc(C)cc3)sc(C(=O)c3ccc(C)cc3)c2N)cc1 |  | 5.01 µM (active)
CCOC(=O)C1CCN(C(=O)CSc2c3c(nc4ccc(Cl)cc24)CCCC3)CC1 | -19.6 | 
CCCn1c2ccccc2c2cnn(CC(=O)N3CCCC(C(=O)OCC)C3)c(=O)c21 (centres undefined) | -0.857 | 
CCOc1ccc(NC(=O)CSc2c3c(nc4ccccc24)CCCC3)cc1 | 1.83 | 
CCN(Cc1ccccc1)S(=O)(=O)c1ccc2c(c1)CCCN2C(C)=O | 12.3 | 
COc1ccc(C2CC(c3ccccc3)=NN2C(=O)CSc2nccc(=O)[nH]2)cc1 (centres undefined) | -19 | 
CCNC(=S)N(CCc1c(C)[nH]c2ccc(C)cc12)Cc1ccco1 | -13.2 | 
COc1ccc(NC(=O)CN2C(=O)COc3ccc(S(=O)(=O)N4CCOCC4)cc32)cc1 | 4.14 | 
COc1ccccc1N1CCN(C(=O)c2cc(-c3ccc(Cl)c(Cl)c3)on2)CC1 |  | 25.1 µM (active)
Cc1ccc(CCNC(=O)c2ccc(CS(=O)(=O)Cc3cccc(C)c3)o2)cc1 | 19.9 | 
O=C(Cc1c[nH]c2ccccc12)OCCOC(=O)Cc1c[nH]c2ccccc12 | 1.16 | 
Cc1cc(-c2csc(N)n2)c(C)n1-c1ccccc1 |  | 25.1 µM (active)

SMILES | max response, negative = inhibition [%] | Potency
COc1ccc(Nc2ncc3c(n2)CCN(C(=O)OC(C)(C)C)C3)cc1 | -2.11 | 
O=C(CN1CCN(Cc2ccc(Cl)cc2)C1=O)NCc1ccc(F)cc1 | -6.99 | 
COC(=O)c1ccc(CSc2nc3ccccc3c(=O)n2-c2cccc(OC)c2)o1 |  | 25.1 µM (active)
CCSc1nnc2c(n1)OC(c1ccc(OCC(=O)O)cc1)Nc1ccccc1-2 (centres undefined) | -6.38 | 
Cc1nnc(N2CCCC(C(=O)NCCN(C)C)C2)c2nn(-c3ccccc3)c(C)c12 (centres undefined) | -14.7 | 
COCCCNC(=S)NC(=O)c1ccc([N+](=O)[O-])cc1 | -9.94 | 
CC(=O)c1ccc(N2CCN(c3nc4c(S(=O)(=O)c5ccccc5)nnn4c4ccc(Cl)cc34)CC2)cc1 | 0.808 | 
Fc1ccc2nc(N3CCCCC3)sc2c1 | 2.08 | 
COc1cc(CN(CC2CCCO2)C(=O)c2ccccc2F)cc(OC)c1OC (centres undefined) | 17.1 | 
CCCSc1ncc(Cl)c(C(=O)Nc2c(C(=O)Nc3ccccc3)oc3ccccc23)n1 | -6.15 | 
c1ccc(Nc2nc(N3CCOCC3)c3ccccc3n2)cc1 |  | 12.6 µM (active)
Cc1ccc(CCNC(=O)Cn2c(-c3cccs3)cc3cc(F)ccc32)cc1 |  | 15.8 µM (active)
O=C(c1cn(-c2ccccc2)nc1-c1cccnc1)N1CCCCC1 | -0.942 | 
CC(=O)Nc1ccc(S(=O)(=O)NCC2CCC(C(=O)NCCc3ccccc3)CC2)cc1 (centres undefined) | -2.5 | 
Cc1n[nH]c(=O)n1-c1ccc(Oc2ccccc2)cc1 | 4.55 | 
C=C(C)COc1ccc(-c2n[nH]c(C)c2-c2ccccc2)c(O)c1 | -10.5 | 
Cc1cc(Cl)ccc1NC(=O)Cc1ccc(NC(=O)N2CCCCc3ccccc32)cc1 | 8.39 | 
CCOc1ccc(CNC(=O)Cn2cc3c(n2)-c2c(oc(C(=O)N4CCCC4)c2C)CC3)cc1 | 23.3 | 
Cc1ccc(C)n1-c1nnc(N2CCC(C(=O)NCc3ccc(F)cc3)CC2)s1 | 5.22 | 
C=CCNC(=S)N/N=C/c1ccc(OCc2ccccc2)cc1 | -2.25 | 
Fc1ccc2nc(Nc3nc4c(s3)CCCC4)sc2c1 |  | 31.6 µM (active)
Cc1ccccc1NC(=O)Cn1c(=O)n(Cc2ccco2)c(=O)c2ccc(C(=O)NC3CCCC3)cc21 | 4.88 | 
COc1ccc2ncc3c(-c4ccc(C)c(C)c4)nn(CC(=O)NC4CCCC4)c3c2c1 | 1.87 | 

SMILES | max response, negative = inhibition [%] | Potency
Cc1ccc(C(=O)COC(=O)C(Cc2c[nH]c3ccccc23)NC(=O)c2ccc(Br)cc2)cc1 (centres undefined) |  | 12.6 µM (active)
COc1cccc(C(=O)Nc2ccc(N3CCCC3)cc2)c1 | -20.3 | 
CCn1cc(C(=O)NCc2ccc(C)cc2)c(=O)c2cc(S(=O)(=O)N3CCc4ccccc4C3)ccc21 | -8.13 | 
Cc1c(C(=O)N2CCCC2)oc2c1-c1nn(CC(=O)NCc3ccc(OC(C)C)cc3)cc1CC2 | 21.1 | 
COc1cc(/C=N/NC(=O)Nc2ccccc2)ccc1OCCOc1ccccc1C |  | 25.1 µM (active)
COc1ccc(C(=O)Nc2ccccc2C(=O)N/N=C/c2ccccc2OC)cc1 |  | 25.1 µM (active)
Cc1cccc(-n2ncc(C(=O)N3CCN(c4ccc(Cl)cc4)CC3)c2C2CCN(C(=O)OC(C)(C)C)CC2)c1 | -21.4 | 
Cc1cc(C)c(NC(=O)CSc2nc3nccnc3c(=O)n2CCc2c[nH]c3ccccc23)c(C)c1 | 9.02 | 
CN(Cc1ccccc1)c1ccc(-c2nc(-c3ccccc3)no2)cc1[N+](=O)[O-] | -0.924 | 
CCc1ccc(NC(=O)CN2C(=O)C(c3ccccc3)=NC23CCCCCC3)cc1 | -25.9 | 
Cc1nn(CC(=O)NCCc2ccccc2)c(=O)c2c1sc1ccccc12 | -12 | 
Cc1ccc(Cn2c(=O)n(CCCC(=O)NCc3ccccc3Cl)c(=O)c3ccccc32)cc1 | 3.97 | 
COc1ccc(C(=O)Cc2cnn(-c3ccccc3)c2)c(O)c1 | 4.15 | 
CCCc1cc(=O)n2[nH]c(NCc3ccc(CC)cc3)nc2n1 | -8.1 | 
O=C(COc1ccccc1F)NNC(=O)c1ccc(N2CCCCC2)c([N+](=O)[O-])c1 | -11.1 | 
COc1ccc(Cl)cc1NC(=O)CCn1c(=O)c2cccn2c2ccccc21 | 26.4 | 
O=C(Cn1nc(Cc2cccnc2)c2ccccc2c1=O)N1CCN(c2ccccc2F)CC1 | -3.19 | 
COC(=O)c1ccccc1NC(=O)Cn1c(=O)cc(C)c2c(C)nn(-c3cccc(Cl)c3C)c21 | 1.01 | 
Cc1cc(C)c(C2C3=C(Nc4c2c(C)nn4-c2ccccn2)c2ccccc2C3=O)c(C)c1 (centres undefined) |  | 12.6 µM (active)
COC(=O)c1cnc(N2CCN(c3ccccc3OC)CC2)c2ccccc12 | 5.66 | 
O=C(Cn1cc(SCc2ccccc2)c2ccccc21)N1CCCCC1 | -0.659 | 
COc1cccc(C(=O)c2cc3ccc(O)cc3oc2=O)c1 | -3.19 | 
COc1ccc(-n2c(=O)c3ccccc3n(Cc3ccccc3Cl)c2=O)cc1 | 6.51 | 

SMILES | max response, negative = inhibition [%] | Potency
CCC1=Nc2cc(C(=O)NCC(C)c3ccccc3)ccc2Sc2ccc(C)cc21 (centres undefined) |  | 12.6 µM (active)
Fc1ccc(CN2CCc3nc(Nc4ccccc4)ncc3C2)cc1F | -18.7 | 
Brc1ccc2c(c1)NC(c1cccnc1)=NC(c1ccccc1)=N2 | 2.72 | 
N#CC1=C(SCc2ccc(C#N)cc2)N=C(N)C(c2nc(-c3ccccc3)cs2)C12CCCCC2 (centres undefined) |  | 10 µM (active)
Cc1ccc(S(=O)(=O)NCCC(=O)Nc2ccc(C)c(Cl)c2)cc1C | -0.389 | 
Cc1cccc(N2CCN(C(=O)Cn3ncc4c5ccccc5n(C)c4c3=O)CC2C)c1 (centres undefined) | 2.09 | 
Cc1nn(-c2ccc(N3CCCCC3)nn2)c(C)c1CCC(=O)NCc1ccccc1F | -5.41 | 
S=c1nccc(-c2cc(Cl)sc2Cl)[nH]1 |  | 12.6 µM (active)
Cc1ccc2nc(NC(=O)c3nc(SCc4ccccc4F)ncc3Cl)sc2c1 | 16.1 | 
O=C1N(Cc2ccc3c(c2)OCO3)c2ccccc2C1(O)c1c[nH]c2ccccc12 (centres undefined) |  | 15.8 µM (active)
COc1ccc(CC(=O)Nc2ccc(-c3nc4ccccc4s3)c(C)c2)cc1 | 7.02 | 
COc1cccc(Cn2c(SCc3ccc(C(=O)N4CCCCC4)cc3)nc3ccncc32)c1 | 12.2 | 
Cc1ccc(C(=O)NCCSc2c(C)[nH]c3ccccc23)cc1C | 13.2 | 
Cc1cc(C)n(-c2c(F)c(F)c(COC(=O)c3ccccc3)c(F)c2F)n1 | 2.62 | 
COc1ccccc1OCCCn1c(-c2ccc(Cl)cc2)nc2ccccc2c1=O | 3.21 | 
CCN(CC)c1nn2c(=O)c(C(=O)NCCc3ccccc3)cnc2s1 | -4.42 | 
NS(=O)(=O)c1ccc(N=Cc2ccc(Br)s2)cc1 | -5.17 | 
COc1cccc(-n2c(=O)c3c(C)c(C(=O)N(C)C)sc3n(Cc3cccc(C)c3)c2=O)c1 | -4.38 | 
CCn1c(=N)c(S(=O)(=O)c2ccc(F)cc2)cc2c(=O)n3ccccc3nc21 |  | 20 µM (active)
Cc1ccc(-n2c(SCC(=O)Nc3cccc(F)c3)nc3c(oc4ccccc43)c2=O)cc1C |  | 12.6 µM (active)
